# LMNA splice mod – qHTS Assay for Modulators of Lamin A Splicing | Potency, µM (series often up to 46.1 µM), for the others: at the top dose ratio change, negative = inhibition, usual class: inhibitors | HeLa LMNA splicing GFP/RFP minigene ratio, 48 h | 0.01% of 200,000 active; active = well fitted inhibition curve with a large enough effect in the signal ratio, with a control signal flat, not every such curve was filed as active; inconclusive = small, poorly fitted or top-dose-only effect, or effect the other way, or a change in a side signal; the % refers to the signal ratio
#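 Read-out is the ratio of GFP to DsRed2 object intensity, acquired by 488 nm laser-scanning cytometry on HeLa lamin A-EGFP minigene reporter cells. Compound incubation 48 hrs at 37 °C in Opti-MEM with 2% FBS; DMSO 0.5% final.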
# IMPase Li cell – qHTS Assay for Identifying the Cell-Membrane Permeable IMPase Inhibitors: Potentiation with Lithium | AID 1457, 2008 | CHO-M1 cells, IP1 TR-FRET (IP-One), carbachol + lithium | Potency, µM (doses to about 59.4 µM), without a hit: top-dose activity, negative = IMPase inhibition, actives largely listed as inhibitors | 0.35% of 210,000 active; active = well fitted curve in the direction sought with a large enough effect; inconclusive = small, poorly fitted or top-dose-only effect, or another doubt; inactive = no such curve, though single readings can be large; an effect the other way counts as inactive or inconclusive;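 also: IP1 builds up when IMPase is blocked and the TR-FRET signal falls; plate controls were basal vehicle for no effect and high inhibitor control for full effect; nearly all actives have a fitted effect of over 50% in size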
#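 CHO cells stably expressing M1 receptor (2000/well, cultured 16–30 h) treated 30 min at 37C with compound plus low lithium. Cytosolic IP1 by TR-FRET (665/620 ratio and 620 channel) after 10 min lysis; AC50 by Hill fit.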
# Luc counter – Counterscreen for Luciferase (Kinase-Glo TM) Inhibition; Kinase-Glo luciferase, ATP luminescence, 8 min; Potency, µM (doses to about 38.3 µM), without a hit: at the top dose activity change, negative = inhibition, hits mostly inhibitors; 0.28% of 200,000 active; AID 1379, 2008; active = well fitted curve in the direction sought with a large enough effect; inconclusive = small, poorly fitted or top-dose-only effect, or another doubt; inactive = no such curve, though single readings can be large; an effect the other way counts as inactive or inconclusive; also: nearly all actives have a fitted effect of over 60% in size
#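 Light output from Kinase-Glo luciferase with luciferin and 10 uM ATP in 50 mM imidazole pH 7.2, KCl, MgCl2, Tween 20, BSA; compound pin-delivered, 8-min ambient incubation, then luminescence read.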
# ALDH1A1 block – qHTS Assay for Inhibitors of Aldehyde Dehydrogenase 1 (ALDH1A1); Aldehyde dehydrogenase 1A1 (Homo sapiens), P00352; Purified ALDH1A1, NADH fluorescence, propionaldehyde substrate; Potency, µM (doses to about 75.3 µM), without a hit: at the highest dose activity, negative = inhibition, most hits filed as inhibitors; 7.3% of 220,000 active; AID 1030, 2008;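 also: plate controls were no enzyme wells and a reference inhibitor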
# Target sequence (P00352 whole entry, looked up): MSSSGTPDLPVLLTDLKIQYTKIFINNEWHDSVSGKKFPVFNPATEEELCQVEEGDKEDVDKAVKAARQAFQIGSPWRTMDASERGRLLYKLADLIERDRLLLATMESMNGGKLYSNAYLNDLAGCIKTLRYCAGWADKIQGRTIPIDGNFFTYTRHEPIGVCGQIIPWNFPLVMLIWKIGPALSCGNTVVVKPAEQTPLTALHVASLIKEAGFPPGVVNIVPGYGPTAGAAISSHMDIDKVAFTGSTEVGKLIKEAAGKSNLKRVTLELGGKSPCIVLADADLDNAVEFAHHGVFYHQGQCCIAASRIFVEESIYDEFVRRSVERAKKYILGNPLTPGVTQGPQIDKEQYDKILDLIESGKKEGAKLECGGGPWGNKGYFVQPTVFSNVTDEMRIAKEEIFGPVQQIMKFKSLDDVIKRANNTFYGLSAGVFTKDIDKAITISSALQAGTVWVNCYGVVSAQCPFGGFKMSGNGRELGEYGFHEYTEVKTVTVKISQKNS
# HPGD block – qHTS Assay for Inhibitors of HPGD (15-Hydroxyprostaglandin Dehydrogenase); 15-hydroxyprostaglandin dehydrogenase [NAD(+)] (Homo sapiens), P15428; purified HPGD, NADH fluorescence kinetic, PGE2 substrate; Potency, µM, inactives show at the highest dose activity change, negative = inhibition, usual class: inhibitors; 4.3% of 150,000 active
#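 NADH formation kinetics: reaction with 30 uM PGE2 and 1 mM NAD+ (final), 20 nM enzyme, Tris-HCl pH 8 with Tween 20, after 15 min compound preincubation at room temperature. Fluorescence change, last versus first of five reads.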
# The depositor's hits bear a star; ? = inconclusive; . = no result given; [ ] = dose if it differs, or a comment. This is a sample that favours compounds with a hit; in the whole collection about 9% have one here. Unless noted, calls follow the shape of the dose curve; as a rule, active = well fitted inhibition curve with a large enough effect (not every such curve was filed as active); inconclusive = small, poorly fitted or top-dose-only effect, or another doubt; inactive = no such curve, though single readings can be large or run the other way. Unless noted, % is scaled to controls: 0 for no effect and ±100 for the full control effect; potency is read from the fitted curve at half-maximal effect.
SMILES,LMNA splice mod,IMPase Li cell,Luc counter,ALDH1A1 block,HPGD block
Cc1noc(C)c1CSc1nnc(-c2ccccc2)n1Cc1ccco1,1%,5%[38.3 µM],0%,-3%,-11%
O=C(NC1(C(F)(F)F)C(=O)Nc2c1c(=O)[nH]c(=O)n2CCc1ccccc1)c1ccc(Cl)cc1 (stereo not given),14%[46 µM],.,.,.,.
COC(=O)C1=C(C)NC(=O)/C1=C\c1cc(C)n(-c2ccccc2)c1C,.,13%,2%,25µM*,.
COc1ccc(C(=O)NC(=S)Nc2ccc3oc(=O)ccc3c2)cc1,-1%,-21%,-2%,-15%,-11%
C=CCOc1ccc(C2NC(=S)NC3=C2CCc2ccccc23)cc1 (stereo not given),.,.,.,1µM*,.
C[C@@H]1CC2(OC3C[C@@]4(C)C5=CC[C@H]6C(C)(C)C(O[C@@H]7OC[C@@H](O)[C@H](O)[C@H]7O)CC[C@@]67C[C@@]57CC[C@]4(C)C31)OC(O)C1(C)OC21 (stereo not given in full),.,4%,.,?,-8%
Cc1cc(C)c2nc(Cl)c(CN(Cc3ccco3)C(=O)Nc3ccccc3C)cc2c1,?,7%,11%,?,?
CC1(C)N=C(N)N=C(N)N1c1cccc(OCc2cccc([N+](=O)[O-])c2)c1,.,-1%,0%[7.66 µM],0%[13.5 µM],-3%
O=C(CSc1nnnn1C1CCCC1)c1ccc2c(c1)OCCO2,1%,0%,2%,3.2µM*,-19%
CC(CN(C)C)NC(=O)c1ccc(-n2c(=O)c(=O)[nH]c3ccccc32)cc1 (stereo not given),.,.,-3%,-5%,-7%
COc1cccc(-c2cc(C(=O)N3CCc4ccccc4C3)no2)c1,-14%,12%,4%,?,20µM*
CCOC(=O)c1sc(NC(=O)C2C3C=CC(C3)C2C(=O)O)nc1C (stereo not given),12%,39%[38.3 µM],0%,0.5µM*,-16%
COc1cc2c(cc1NC(=S)Nc1cccc(C(F)(F)F)c1)oc1ccccc12,?,8%[38.3 µM],-3%,?,?
COc1cc([N+](=O)[O-])ccc1NC(=O)C[n+]1ccccc1,1%,9%,2%,14µM*,-4%
COC(=O)c1scc(-c2ccccc2)c1S(=O)(=O)Nc1cccc(C)c1C,3%[46 µM],.,.,.,.
O=C(O)c1ccc(NC(=O)C2CC=CCC2C(=O)O)cc1 (stereo not given),-4%,-6%[38.3 µM],0%,9%,-8%
COc1cc(/C=N/O)cc(Br)c1OCC(=O)NCc1ccccc1,2%,0%,2%,?,14µM*
CCOc1ccc(S(=O)(=O)NCC(c2ccco2)S(=O)(=O)c2ccc(F)cc2)cc1 (stereo not given),10%[46 µM],.,.,.,.
COc1ccccc1/C=C/C(=O)NCc1ccccn1,-18%[46 µM],-6%,1%,?,.
O=C(CSc1ccc(F)cc1)N1CCC(c2nc3ccccc3s2)CC1,12%,52%[38.3 µM],5%,7.1µM*,-21%
COc1ccc(CCN2C(=O)CC(N3CCN(c4ccccn4)CC3)C2=O)cc1OC (stereo not given),2%,35%[38.3 µM],4%,25µM*,-12%
CC1=C(C(=O)Nc2ccccc2)C2(CCCCC2)C(C(N)=O)C(=S)N1 (stereo not given),-5%,-3%,1%,13%,-18%
COc1cccc(CN2CCN(Cc3nc(-c4cccc(F)c4F)oc3C)CC2=O)c1,?,7%,-1%,25µM*,.
CC(=C1C(=O)c2ccccc2C1=O)N1CCc2ccccc2C1,-2%,-12%[38.3 µM],8%,8.9µM*,-13%
Cc1cc(C)nc(N/C(=N/S(=O)(=O)Cc2ccccc2)Nc2ccccc2)n1,-6%,8%,0%,13µM*,-13%
SMILES,LMNA splice mod,IMPase Li cell,Luc counter,ALDH1A1 block,HPGD block
Cc1cc2ccccc2n1CCNC(=O)c1ccc(S(=O)(=O)N2CCCCC2)cc1,?,10%[38.3 µM],-1%,3.2µM*,-19%
COc1ccc(N2CCC(CNC(=O)Nc3cccc(OC)c3)C2)cc1 (stereo not given),-9%,39%[38.3 µM],-3%,?,-8%
COc1ccc(C(=O)N2CCN(Cc3cc(OC)c(O)c(OC)c3)CC2)cc1OC,-7%,.,.,22µM*,.
COc1ccc(NS(=O)(=O)c2cccc(C(=O)NNC(=O)c3cc(C)oc3C)c2)cc1,-5%,-8%,-1%,-5%,-7%
Cc1ccc2c(c1)Oc1ccc(NC(=O)CCl)cc1C(=O)N2,.,-2%,0%,11µM*,.
O=C(CN1C(=O)C2CCCCC2C1=O)OCn1nnc2ccccc2c1=O (stereo not given),-19%[46 µM],-6%,0%,?,.
COC(=O)c1c(NC(=O)CN2CCC3(O)CCCCC3C2c2ccc(OC)cc2OC)sc(C)c1C (stereo not given),?,-2%,-4%,2.5µM*,20µM*
N[C@](CC1c2ccccc2Oc2ccccc21)(C(=O)O)[C@H]1C[C@@H]1C(=O)O,.,-2%,.,2%,.
CCOC(=O)CN1N=C(/C=C/c2ccc(C(C)C)cc2)CCC1=O,?,7%,-2%,-4%,.
S=c1nc[nH]c2c1[nH]c1ccccc12,-3%,4.5µM*,2%,14µM*,25µM*
COc1cc(SC)ccc1C(=O)NC1CCCCC1,3%,12%[38.3 µM],11%,?,22µM*
CCOc1ccc(CNC(=O)c2ccc3c(c2)sc2nc(-c4ccccc4)cn23)cc1,2%[46 µM],.,.,.,.
CCc1[nH]c(=S)c(C#N)c2c1CCCC2,0%,-9%,3%,?,20µM*
N#Cc1c(NC(=O)CSc2nnc(-c3ccncc3)n2CC2CCCO2)sc2c1CCCC2 (stereo not given),?,-1%[38.3 µM],1%,?,-7%
Cc1cc2cc(CN(C(=O)C3CC3)C3CCCC3)c3nnnn3c2cc1C,-5%,18%[38.3 µM],-1%,0.2µM*,-18%
CCOC(=S)SCC(=O)O,.,1%,-6%[7.66 µM],?,-7%
Cn1c(SCc2ccc(Cl)cc2)nnc1C1CC1,-7%[46 µM],10%,-2%,12µM*,.
CCOC(=O)CSc1nc2sc(C)c(C)c2c(=O)[nH]1,14%,-30%[38.3 µM],1%,-6%,3.5µM*
COc1cccc(NCc2cc3c(C(C)(C)C)nn(-c4ccccc4)c3[nH]c2=O)c1,-1%,27%[38.3 µM],-5%,13µM*,?
COC(=O)CCC(=O)OC1(C)C(=O)C2=CN(C3CC3)C(c3ccc(OC)cc3)=CC2=C(Br)C1=O (stereo not given),0%[9.22 µM],1%,-3%[7.66 µM],?,-7%
COc1ccc(NC(=O)c2oc3ccc(S(=O)(=O)N4CCC5(CC4)OCCO5)cc3c2C)cc1Cl,-13%[46 µM],.,.,.,.
O=C(O)c1nn(-c2ccccc2)ccc1=O,13%,-1%[38.3 µM],3%,-4%,-13%
O=C(NC(Cc1c[nH]c2ccccc12)C(=O)NCCCN1CCOCC1)c1cccs1 (stereo not given),-8%[46 µM],0%,6%,7%,.
Cc1ccc(-n2c(-c3ccccc3)n[nH]c2=S)cc1,-1%,-15%,5%,32µM*,?
O=C(O)CC1(CC(=O)Nc2ccc(Oc3cccc(C(F)(F)F)c3)nc2)CCCC1,.,.,.,7.9µM*,.
O=C(CN1C(=O)c2cccc3cccc1c23)Nc1ccc(S(=O)(=O)N2CCOCC2)cc1,-16%,-2%,0%,?,?

# Assay outcomes (PubChem BioAssay)
